Data on 2 compounds can be found in PubChem BioAssay (EPA / NIEHS).

Values joined by “and” are separate entries in the source; they are usually repeats but may differ in a detail not shown here. Identical values can stand only once. A structure can be active in one record and inactive in another. Active and inactive are the calls of the source. The calls were made as follows: active = hit-call score of the fitted dose curve at least 0.9, where 1 is the maximum; inactive = score below 0.9.

What all share (details): mRNA level, 48 h; actives raise or lower the signal
Read-out in experiment [1]: Bcl-2 (BAD) gene, BAD (gene 572)
The experiment is described as follows: LTEA_HepaRG_BAD: Life Technologies and Expression Analysis (LTEA) Assay for Bcl-2 (BAD) gene using HepaRG (AID 2283469). Put shortly: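 Activity values reflect up- or down-regulation of BAD mRNA in human HepaRG hepatic cells treated 48 h in serum-free medium, with eight-point half-log dosing capped at 100 uM and 0.5% DMSO vehicle.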

Read-out in experiment [2]: Bcl-2 (BAX) gene, BAX (gene 581)
The experiment is described as follows: LTEA_HepaRG_BAX: Life Technologies and Expression Analysis (LTEA) Assay for Bcl-2 (BAX) gene using HepaRG (AID 2283470). Put shortly: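 Gene expression measured by Fluidigm qRT-PCR with three housekeeping genes for normalisation. HepaRG cells, plated 48 h beforehand, treated 48 h at up to 100 uM (8-point, half-log) in 0.5% DMSO. Bidirectional fitting versus DMSO.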

Read-out in experiment [3]: adenosine kinase (ADK) gene, ADK (gene 132)
The experiment is described as follows: LTEA_HepaRG_ADK: Life Technologies and Expression Analysis (LTEA) Assay for adenosine kinase (ADK) gene using HepaRG (AID 2283471). Put shortly:
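Following 48 h exposure of HepaRG cells in 0.5% DMSO (top concentration 100 uM, duplicate wells), ADK mRNA induction or suppression was measured by qRT-PCR, normalised to ACTB/GAPDH/POLR2A, and fitted bidirectionally relative to vehicle.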

Read-out in experiment [4]: Alpha-fetoprotein (AFP) gene, AFP (gene 174)
The experiment is described as follows: LTEA_HepaRG_AFP: Life Technologies and Expression Analysis (LTEA) Assay for Alpha-fetoprotein (AFP) gene using HepaRG (AID 2283472). Put shortly: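 AFP transcript measured by TaqMan qRT-PCR with three housekeeping genes for normalization, after 48 h chemical treatment of HepaRG cells (top 100 uM, half-log steps, 0.5% DMSO). Gain or loss fitted against vehicle.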

Read-out in the next experiment: BCL2L11 (gene 10018)
The experiment is described as follows: LTEA_HepaRG_BCL2L11: Life Technologies and Expression Analysis (LTEA) Assay for Bcl-2 (BCL2L11) gene using HepaRG (AID 2283473). Put shortly:
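Cells were plated, cultured 48 h, switched to serum-free induction medium, then dosed in duplicate for 48 h at eight half-log concentrations up to 100 uM. Lysates underwent RNA isolation and TaqMan qRT-PCR; gain or loss versus DMSO was fitted.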

Read-out in experiment [5]: Apolipoprotein A-V (APOA5) gene, APOA5 (gene 116519)
The experiment is described as follows: LTEA_HepaRG_APOA5: Life Technologies and Expression Analysis (LTEA) Assay for Apolipoprotein A-V (APOA5) gene using HepaRG (AID 2283474). In short, it runs like this:
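Human liver HepaRG cells are treated 48 h with test chemicals (100 uM top, half-log dilutions, 0.5% DMSO). APOA5 mRNA induction or loss is measured by qRT-PCR relative to vehicle.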

Read-out in experiment [6]: Apoptosis regulator Bcl-2 (Homo sapiens) (UniProt P10415)
The experiment is described as follows: LTEA_HepaRG_BCL2: Life Technologies and Expression Analysis (LTEA) Assay for Bcl-2 gene using HepaRG (AID 2283475). Put shortly:
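qRT-PCR of BCL2 transcript, normalized to three housekeeping genes (ACTB, GAPDH, POLR2A), after 48 h chemical exposure of HepaRG cells; concentrations top 100 uM with half-log dilutions, 0.5% DMSO vehicle, duplicates; changes up or down fitted relative to vehicle.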

Read-out in another experiment: Caspase-3 (Homo sapiens) (UniProt P42574)
Briefly: LTEA_HepaRG_CASP3: Life Technologies and Expression Analysis (LTEA) Assay for cysteine-aspartic acid protease (CASP3) using HepaRG (AID 2283477). In short, it runs like this:
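In HepaRG liver cells dosed for 48 h at up to 100 uM (eight-point, duplicate), CASP3 expression changes are scored by qRT-PCR. Activity is fitted in both directions with 0.5% DMSO as baseline.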

Read-out in experiment [7]: Cytochrome P450 (CYP24A1), CYP24A1 (gene 1591)
The experiment is described as follows: LTEA_HepaRG_CYP24A1: Life Technologies and Expression Analysis (LTEA) Assay for Cytochrome P450 (CYP24A1) using HepaRG (AID 2283478). In short, it runs like this:
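Human liver HepaRG cultures receive each chemical for 48 h across an eight-point half-log series topping at 100 uM in 0.5% DMSO. Induction or suppression of CYP24A1 mRNA is scored relative to vehicle after housekeeping-gene normalization.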

Read-out in experiment [8]: Cytochrome P450 (CYP1A2), CYP1A2 (gene 1544)
The experiment is described as follows: LTEA_HepaRG_CYP1A2: Life Technologies and Expression Analysis (LTEA) Assay for Cytochrome P450 (CYP1A2) using HepaRG (AID 2283479). In short, it runs like this: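 Assesses CYP1A2 mRNA in human HepaRG liver cells after 48 h chemical exposure at up to 100 uM. Values come from qRT-PCR with bidirectional curve fitting relative to DMSO.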

Read-out in experiment [9]: cysteine-aspartic acid protease (CASP8), CASP8 (gene 841)
Briefly: LTEA_HepaRG_CASP8: Life Technologies and Expression Analysis (LTEA) Assay for cysteine-aspartic acid protease (CASP8) using HepaRG (AID 2283480). In short, it runs like this:
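Concentration-response in duplicate up to 100 uM (half-log steps, 0.5% DMSO) on differentiated HepaRG cultures for 48 h. Expression change of CASP8 mRNA is determined by TaqMan qRT-PCR with housekeeping-gene normalization.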

Read-out in experiment [10]: Cytochrome P450 (CYP2B6), CYP2B6 (gene 1555)
The experiment is described as follows: LTEA_HepaRG_CYP2B6: Life Technologies and Expression Analysis (LTEA) Assay for Cytochrome P450 (CYP2B6) using HepaRG (AID 2283481). In short, it runs like this:
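Using 48 h treatment of HepaRG cells in serum-free induction medium, concentrations spanned half-log steps from 100 uM in 0.5% DMSO vehicle. CYP2B6 mRNA induction or loss is scored by qRT-PCR against DMSO.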

Read-out in experiment [11]: Cytochrome P450 2C19 (Homo sapiens) (UniProt P33261)
The experiment is described as follows: LTEA_HepaRG_CYP2C19: Life Technologies and Expression Analysis (LTEA) Assay for CYP2C19 using HepaRG (AID 2283482). Put shortly:
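Human HepaRG liver cells received test chemicals for 48 h (highest 100 uM, half-log dilutions in 0.5% DMSO). CYP2C19 mRNA induction or loss is read by multiplexed qRT-PCR and fitted in both directions versus vehicle.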

Read-out in a further experiment: CYP2C8 (gene 1558)
Briefly: LTEA_HepaRG_CYP2C8: Life Technologies and Expression Analysis (LTEA) Assay for CYP2C8 using HepaRG (AID 2283483). Put shortly:
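This is a transcriptional endpoint in HepaRG cultures: 48 h exposure, highest concentration 100 uM. CYP2C8 mRNA is quantified by TaqMan qRT-PCR.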

Read-out in the next experiment: CYP2C9 (gene 1559)
The experiment is described as follows: LTEA_HepaRG_CYP2C9: Life Technologies and Expression Analysis (LTEA) Assay for CYP2C9 using HepaRG (AID 2283484). In short, it runs like this:
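Eight-point concentration-response (highest 100 uM, half-log dilutions) in HepaRG cells for 48 h; CYP2C9 expression by qRT-PCR normalized to ACTB, GAPDH, POLR2A. Bidirectional fit, DMSO baseline.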

Read-out in a further experiment: CYP2E1 (gene 1571)
The experiment is described as follows: LTEA_HepaRG_CYP2E1: Life Technologies and Expression Analysis (LTEA) Assay for CYP2E1 using HepaRG (AID 2283485). Put shortly:
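CYP2E1 transcript measured by Fluidigm qRT-PCR against three housekeeping genes in human HepaRG cells treated 48 h (top 100 uM, half-log steps, 0.5% DMSO vehicle). Gain or loss fitted relative to DMSO baseline.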

Read-out in a further experiment: CYP4A11 (gene 1579)
Briefly: LTEA_HepaRG_CYP4A11: Life Technologies and Expression Analysis (LTEA) Assay for CYP4A11 using HepaRG (AID 2283486). Put shortly:
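Readout is CYP4A11 mRNA induction or suppression (qRT-PCR, ACTB/GAPDH/POLR2A normalization) in human HepaRG cells after 48 h chemical treatment, concentrations to 100 uM in 0.5% DMSO, fitted bidirectionally against vehicle.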

Read-out in experiment [12]: Cytochrome P450 3A4 (Homo sapiens) (UniProt P08684)
The experiment is described as follows: LTEA_HepaRG_CYP3A4: Life Technologies and Expression Analysis (LTEA) Assay for CYP3A4 using HepaRG (AID 2283487). In short, it runs like this:
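In a human hepatic line (HepaRG), duplicate wells were treated 48 h with up to 100 uM chemical in half-log dilutions. Endpoint: CYP3A4 mRNA induction or loss relative to 0.5% DMSO vehicle, by qRT-PCR.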

Read-out in experiment [13]: DNA damage-inducible transcript 3 (DDIT3), DDIT3 (gene 1649)
The experiment is described as follows: LTEA_HepaRG_DDIT3: Life Technologies and Expression Analysis (LTEA) Assay for DNA damage-inducible transcript 3 (DDIT3) using HepaRG (AID 2283488). Put shortly:
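DDIT3 transcript was quantified by qRT-PCR with ACTB/GAPDH/POLR2A normalization after 48 h chemical treatment of differentiated HepaRG cells in 0.5% DMSO. Dosing was eight-point, half-log, top 100 uM, duplicate wells. Curves fitted bidirectionally versus DMSO.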

Caspase-3 (Homo sapiens), sequence (P42574 whole entry, looked up): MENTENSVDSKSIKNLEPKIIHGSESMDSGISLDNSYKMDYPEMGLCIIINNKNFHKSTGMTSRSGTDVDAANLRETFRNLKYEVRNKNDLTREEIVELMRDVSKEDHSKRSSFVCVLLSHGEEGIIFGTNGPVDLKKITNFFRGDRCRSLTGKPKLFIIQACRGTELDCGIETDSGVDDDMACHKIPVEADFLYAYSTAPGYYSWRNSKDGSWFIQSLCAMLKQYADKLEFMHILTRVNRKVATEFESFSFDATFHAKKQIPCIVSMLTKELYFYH
Cytochrome P450 2C19 (Homo sapiens), sequence (P33261 whole entry, looked up): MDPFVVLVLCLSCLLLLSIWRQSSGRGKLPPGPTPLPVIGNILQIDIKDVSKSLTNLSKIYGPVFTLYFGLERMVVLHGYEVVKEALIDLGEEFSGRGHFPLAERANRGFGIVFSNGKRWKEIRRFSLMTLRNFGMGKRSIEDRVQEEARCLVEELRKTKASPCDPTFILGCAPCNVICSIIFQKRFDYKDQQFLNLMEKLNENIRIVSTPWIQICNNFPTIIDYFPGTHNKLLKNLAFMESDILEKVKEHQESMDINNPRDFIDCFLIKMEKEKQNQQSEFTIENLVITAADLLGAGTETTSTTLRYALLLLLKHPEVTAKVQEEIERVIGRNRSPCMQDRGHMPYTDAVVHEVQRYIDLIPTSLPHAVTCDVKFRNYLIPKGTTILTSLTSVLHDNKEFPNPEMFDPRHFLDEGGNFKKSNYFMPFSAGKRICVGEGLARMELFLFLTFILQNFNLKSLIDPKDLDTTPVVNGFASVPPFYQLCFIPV
Apoptosis regulator Bcl-2 (Homo sapiens), sequence (P10415 whole entry, looked up): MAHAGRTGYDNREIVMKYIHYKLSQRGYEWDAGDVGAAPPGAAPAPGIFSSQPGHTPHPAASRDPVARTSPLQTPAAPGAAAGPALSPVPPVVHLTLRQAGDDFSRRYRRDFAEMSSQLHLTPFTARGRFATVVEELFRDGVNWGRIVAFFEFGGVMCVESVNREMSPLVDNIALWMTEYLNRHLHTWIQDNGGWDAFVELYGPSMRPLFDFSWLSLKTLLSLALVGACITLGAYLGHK
Cytochrome P450 3A4 (Homo sapiens), sequence (P08684 whole entry, looked up): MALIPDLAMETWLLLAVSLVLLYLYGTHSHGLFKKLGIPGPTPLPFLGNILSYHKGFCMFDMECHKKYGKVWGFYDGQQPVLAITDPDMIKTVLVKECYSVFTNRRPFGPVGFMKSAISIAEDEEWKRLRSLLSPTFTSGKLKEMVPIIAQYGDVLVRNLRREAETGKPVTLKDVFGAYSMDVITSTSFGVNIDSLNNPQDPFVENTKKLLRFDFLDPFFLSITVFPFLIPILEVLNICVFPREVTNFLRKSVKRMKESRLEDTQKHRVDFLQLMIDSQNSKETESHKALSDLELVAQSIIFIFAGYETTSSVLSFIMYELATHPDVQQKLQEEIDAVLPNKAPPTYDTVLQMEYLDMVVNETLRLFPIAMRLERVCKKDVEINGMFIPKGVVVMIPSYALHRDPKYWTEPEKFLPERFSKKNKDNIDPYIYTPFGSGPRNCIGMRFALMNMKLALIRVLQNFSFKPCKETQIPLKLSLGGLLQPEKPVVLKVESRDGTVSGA

As for `CCC(C)OC(=O)N1CCCCC1CCO` (centres undefined), the call (in experiment [1]; in [2]; in experiment [3]; in experiment [4]; with BCL2L11 (gene 10018); in [5]) was inactive. The compound was classed as inactive (in experiment [6]; with Caspase-3 (Homo sapiens); in experiment [7]; in experiment [8]; in experiment [9]; with CYP2C8 (gene 1558)). Further, the result with CYP2E1 (gene 1571) and in the experiment with CYP4A11 (gene 1579) was inactive. The AC50 was 35 µM (active) in experiment [10], 50 µM (active) in experiment [11], 4.74 µM (active) with CYP2C9 (gene 1559) and 50 µM (active) in experiment [12].

Consider `S=C(S)NCCNC(=S)S.[Mn+2].[S-]C([S-])=NCCN=C([S-])[S-].[Zn+2]`, for which the compound was called inactive (in [1]; in experiment [2]; with BCL2L11 (gene 10018); in the experiment with Caspase-3 (Homo sapiens); in [7]). In addition, the AC50 was 2.35 µM (active) and 1.62 µM (active) in [2]; 255 nM (active) and 1.08 µM (active) and 270 nM (active) in experiment [3]; 1.28 µM (active) and 1.55 µM (active) in experiment [4]; 3.84 µM (active) with BCL2L11 (gene 10018); 1.22 µM (active) and 1.49 µM (active) and 1.99 µM (active) in experiment [5]; 163 nM (active) and 351 nM (active) and 509 nM (active) in experiment [6]. Further, the half-maximal activity concentration (AC50) in the experiment with Caspase-3 (Homo sapiens) is 501 nM (active) and 990 nM (active); in experiment [8] it was 502 nM (active) and 444 nM (active) and 615 nM (active); in experiment [9], 1.18 µM (active) and 2.18 µM (active) and 1.55 µM (active); in experiment [10], 1.05 µM (active) and 1.1 µM (active) and 1.15 µM (active); in [11], 1.4 µM (active) and 1.55 µM (active); with CYP2C8 (gene 1558), 1.13 µM (active) and 1.15 µM (active) and 1.5 µM (active). Moreover, the AC50 in the experiment with CYP2E1 (gene 1571) is 1.21 µM (active) and 1.4 µM (active) and 1.62 µM (active); with CYP4A11 (gene 1579), 1.38 µM (active) and 1.51 µM (active) and 1.36 µM (active); in experiment [12] it was 827 nM (active) and 1.11 µM (active) and 1.02 µM (active); in experiment [13] it was 3.87 µM (active) and 1.87 µM (active) and 1.64 µM (active).

By AC50 is commonly meant the midpoint of the concentration-response curve, whichever way the signal moves.
